Among the test systems are T-47D breast; BT-549 breast; MDA-MB-435 melanoma; SW-620 colon; MCF7 breast; HCT-116 colon; HCC-2998 colon; KM12 colon.
Assay in all cases: NCI-60 one-dose screen, 48 h (100 = growth as untreated, 0 = no growth, -100 = all killed)
Holding throughout (settings): 10 µM unless noted

The panel holds about 83,000 compounds, 20% with a hit somewhere; the sample as a whole holds those more often.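 Testing used 96-well plates and a 48-hour single-concentration exposure. Example: -40 means 40% of the starting cells died.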 Values without a mark were called inactive. The source made the active and inactive calls. Rule for the calls: active = growth percent below 10; inactive = the rest.

On to `O=C1Nc2ccc(C(=O)O)c(O)c2C1=O`, for which the growth was 106% with T-47D breast; 106% with BT-549 breast; 106% with MDA-MB-435 melanoma; 104% in the test on SW-620 colon; 104% with MCF7 breast; 108% in the test with HCT-116 colon. The growth with HCC-2998 colon is 117%; in the test with KM12 colon it was 106%.

As for `COc1cnc2c(c1)C(=O)c1c-2n(CCCNC(C)C)c(=O)c2cc(F)ccc12`, the growth was -11.5% (active) in the test on T-47D breast; -17.9% (active) in the test on BT-549 breast; -6.52% (active) in the test on MDA-MB-435 melanoma; -8.49% (active) in the test on SW-620 colon; -3% (active) in the test with MCF7 breast; -76.5% (active) in the test with HCT-116 colon. The growth is -49.8% (active) with HCC-2998 colon and -17.7% (active) in the test with KM12 colon.

In the case of `NS(=O)(=O)c1cc2c(cc1Cl)NC=NS2(=O)=O`, the growth with T-47D breast is 97.7%; with BT-549 breast it was 95.9%; in the test with MDA-MB-435 melanoma, 102%; in the test with SW-620 colon, 111%; in the test with MCF7 breast, 96.9%; in the test with HCT-116 colon, 98%. The growth in the test on HCC-2998 colon is 93.4%; in the test on KM12 colon, 106%.

For `O=C(Nc1nc(-c2ccc(Cl)cc2)cs1)c1cc(-c2ccc(Br)cc2)nc2ccc(Cl)cc12`, the growth with T-47D breast was 53%; with BT-549 breast, -15.9% (active); in the test with MDA-MB-435 melanoma it was -21.6% (active); with SW-620 colon it was 34.9%; in the test with MCF7 breast, 16.4%; in the test with HCT-116 colon, 5.84% (active). For the same compound, the growth in the test on HCC-2998 colon is 109%; in the test with KM12 colon, 24.8%.

`CN(C)c1ncnc2c1ncn2C1CCCCO1` (stereo not given): the growth in the test on T-47D breast was 105%; in the test with BT-549 breast it was 101%; in the test with MDA-MB-435 melanoma, 111%; in the test with SW-620 colon, 106%; with MCF7 breast, 96.6%; in the test on HCT-116 colon, 104%. Moreover, the values for the growth in the test on HCC-2998 colon and in the test on KM12 colon were 96.7% and 112%, respectively.

On to `Cn1c(N2N=C(c3ccc(Cl)cc3)CC2c2ccccc2)nc(-c2ccccc2)c(C#N)c1=O` (stereo not given), for which the growth is 64.4% with T-47D breast; 88.1% in the test with BT-549 breast; 83.6% with MDA-MB-435 melanoma; 77.1% with SW-620 colon; 62.1% with MCF7 breast; 51% in the test with HCT-116 colon. Besides, the growth in the test with HCC-2998 colon is 82.3%; in the test with KM12 colon, 78.3%.

For `Nc1nc(Nc2ccccc2SSc2ccccc2Nc2nc(N)nc(-c3ccc(I)cc3)n2)nc(-c2ccc(I)cc2)n1`, the growth is 67.1% in the test on T-47D breast; 70.8% with BT-549 breast; 86.7% with MDA-MB-435 melanoma; 94.3% in the test with SW-620 colon; 76% in the test on MCF7 breast; 50.1% in the test with HCT-116 colon. The growth with HCC-2998 colon was 105%; in the test with KM12 colon it was 37.2%.

For `CC1(C)CC2(C)CC(=O)C1C(C(=O)O)C2C(=O)O` (stereo not given), the growth in the test with T-47D breast was 94.9%; in the test with BT-549 breast, 116%; in the test on MDA-MB-435 melanoma, 118%; in the test on SW-620 colon it was 108%; with MCF7 breast, 95.5%; in the test with HCT-116 colon it was 113%. The growth with HCC-2998 colon was 103%; in the test on KM12 colon, 107%.

For the compound `COC(=O)[C@H](Cc1cn(C)cn1)NC(=O)[C@@H](NC(=O)Nc1cc(C(F)(F)F)cc(C(F)(F)F)c1)C(C)C`, the growth with T-47D breast was -71.8% [100 µM] (active); in the test with BT-549 breast it was -98% [100 µM] (active); with MDA-MB-435 melanoma, -87.3% [100 µM] (active); in the test with SW-620 colon, -47.5% [100 µM] (active); in the test with MCF7 breast, -64.1% [100 µM] (active); in the test with HCT-116 colon, -91.6% [100 µM] (active). Moreover, the growth in the test with HCC-2998 colon was -86.7% [100 µM] (active); with KM12 colon, -88.7% [100 µM] (active).

For the compound `CCCCN=C(N)c1ccc(OCCSCCOc2ccc(C(N)=NCCCC)cc2)cc1`, the growth with T-47D breast was 26.3%; in the test on BT-549 breast, -3.76% (active); in the test on MDA-MB-435 melanoma, 35.5%; in the test with SW-620 colon, 57.5%; with MCF7 breast, 29.1%; in the test on HCT-116 colon, 41.5%. Also, the growth is 59% with HCC-2998 colon and 27% in the test with KM12 colon.

Regarding `COc1ccc(C2CC(c3ccc(Nc4ccnc5cc(Cl)ccc45)cc3)=NN2C(C)=O)cc1` (stereo not given), the growth with T-47D breast is 40%; in the test on BT-549 breast, 68.5%; in the test on MDA-MB-435 melanoma it was 23%; in the test with SW-620 colon, 87.2%; with MCF7 breast it was 55.7%; in the test with HCT-116 colon it was 61.3%. For the same compound, the growth in the test on HCC-2998 colon was 70%; in the test on KM12 colon, 59.3%.

For `C[C@H](C(=O)N[C@@H](Cc1ccc(-c2ccccc2)cc1)C(=O)NC1CC(C)(C)N(C)C(C)(C)C1)c1ccc(-c2ccccc2)c(F)c1`, the growth in the test with T-47D breast is -52.7% (active); with BT-549 breast, -82.5% (active); in the test with MDA-MB-435 melanoma, -84.9% (active); in the test with SW-620 colon it was -76.8% (active); with MCF7 breast, -79.6% (active); with HCT-116 colon, -87.6% (active). The growth in the test with HCC-2998 colon was -86.8% (active); in the test on KM12 colon it was -78.6% (active).

As to `COc1cc(/C=C2\SC(N3CCCCC3)=NC2=O)ccc1OCCCCCCOc1ccc(/C=C2\SC(N3CCCCC3)=NC2=O)cc1OC`, the growth was 21.9% in the test on T-47D breast; -36.6% (active) with BT-549 breast; -48% (active) in the test on MDA-MB-435 melanoma; -24.7% (active) in the test with SW-620 colon; 16.6% in the test with MCF7 breast; -64.3% (active) in the test on HCT-116 colon. The growth was -76.5% (active) in the test with HCC-2998 colon and -72.1% (active) with KM12 colon.

With `Cc1n(Cc2ccc3ccccc3c2)c2ccccc2[n+]1Cc1ccc2ccccc2c1`, the growth in the test on T-47D breast was -3.2% (active); in the test with BT-549 breast, -79.7% (active); in the test with MDA-MB-435 melanoma, -72.8% (active); in the test with SW-620 colon it was -60.7% (active); with MCF7 breast, -70.9% (active); with HCT-116 colon it was -91% (active). Besides, the growth with HCC-2998 colon was -87% (active); in the test with KM12 colon it was -77.7% (active).

Turning to `CCOC(=O)CCN(c1c(Cl)ssc1=O)C(C)C`, the growth was 112% with T-47D breast; 95.7% in the test on BT-549 breast; 107% with MDA-MB-435 melanoma; 99.3% in the test on SW-620 colon; 89.7% in the test with MCF7 breast; 93.4% in the test with HCT-116 colon. Moreover, the growth in the test on HCC-2998 colon was 115%; in the test on KM12 colon, 113%.

The values are drawn from PubChem BioAssay (NCI).
